The results in this text go back to PubChem BioAssay (NCI).

Where “and” joins values, the source holds several entries; their conditions need not be identical. Equal entries are not always repeated. About 83,000 compounds went through this panel and 20% of them were active in at least one assay; those are over-represented in the sample as a whole.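 Compound tested at a single concentration for 48 hours in 96-well plates; a percent growth value below 10 was scored as active.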 A number with no mark means an inactive call. Calls of active or inactive are those of the source.

This assay deals with UO-31 renal. In words: NCI-60 one-dose screen, 48 h (100 = growth as untreated, 0 = no growth, -100 = all killed). The following applies: 10 µM unless noted.
With `NNc1nnc2nc(Nc3ccccc3)nc(Nc3ccc(S(N)(=O)=O)cc3)n12`, the growth was 82.2%.

As to `Brc1ccc2[nH]cc(-c3nn4cc(-c5nccs5)nc4s3)c2c1`, the growth is -48.1% (active).

Regarding `Nn1c(=O)n(-c2cccc(C(F)(F)F)c2)c(=O)c2cc(-c3ccc(F)cc3F)ccc21`, the growth is 5.45% (active).

With `CN(C)CCNc1ccc2ncc(C#Cc3cncc(C(=O)Nc4ccc(CN5CCN(C)CC5)c(C(F)(F)F)c4)c3)n2n1`, the growth was 77.8%.

Regarding `O=S(=O)(Oc1ccc(-c2cn3ccoc3n2)cc1)C1CCCCC1`, the growth is 97.4%.

As to `O=C(N/N=C\c1ccc([N+](=O)[O-])cc1)c1ccc2nc(-c3ccc(Br)cc3)[nH]c2c1`, the growth is 41.6%.

Regarding `Cc1ccsc1[C@H]1c2[nH]c3ccccc3c2C[C@H]2C(=O)N(CCCCCCC(=O)NO)CC(=O)N12`, the growth was 75.6%.

With `Cc1ccc(N2CCN(C3=C(Cl)C(=O)c4ncccc4C3=O)CC2)cc1`, the growth is 32%.

`N#Cc1cccc(-c2cc(-c3ccc4c(c3)OCCO4)[nH]n2)c1`: the growth is 42.8%.

Regarding `COc1cc2cc(Oc3ccc(NC(=O)c4cc(C(F)(F)F)cc(C(F)(F)F)c4)cc3)c(C)nc2cc1OCCN1CCOCC1`, the growth was 55.8%.

With `N#C/C(=N\Nc1ccc(F)cc1)C(=O)Nc1cc(-c2ccccc2)nn1-c1ccccc1`, the growth is 3.54% (active).

As to `CN(C)CCCOc1ccc(C(=C(c2ccccc2)C2CCCC2)c2ccc(OCCCN(C)C)cc2)cc1`, the growth is -96.8% (active).

As for `NC(=O)c1ncn2c(=O)n(CCF)nnc12`, the growth was 41%.

For `CN1CCN(c2ccc(Nc3nc(NCCNS(=O)(=O)c4ccc(Cl)cc4)c4sccc4n3)cc2)CC1`, the growth is 80%.

`COc1cc(-c2nc(-c3ccccc3)[nH]c2-c2ccnc(NCCCNS(=O)(=O)c3ccc(C(F)(F)F)cc3)n2)ccc1Cl`: the growth is 46.5% and 35.4%.

Take `CC1(C)CC[C@]23CC[C@]4(C)[C@H](CC[C@@H]5[C@@]6(C)CC[C@H](N)C(C)(C)[C@@H]6CC[C@]54C)[C@H]2[C@H]1OC3`: the growth was 82.7%.

For the compound `Clc1ccc2[nH]cc(-c3nn4cc(-c5cccnc5)nc4s3)c2c1`, the growth was 71.6%.

Consider `NS(=O)(=O)c1ccc(Nc2nc(N/N=C/c3ccc4c(c3)OCO4)nc(Nc3ccccc3)n2)cc1`, for which the growth was 76.8%.

`Brc1cc(-c2cc(-c3ccc4c(c3)OCCO4)[nH]n2)cs1`: the growth was 54.6%.

For the compound `CC1=C(C)C(=O)C(Nc2ccc(C)c(C)c2)=C(Br)C1=O`, the growth is 90.8%.

For `COC(=O)N1CCN(CCNCc2ccc(NC(=O)c3ccc(C)c(C#Cc4cnc5cccnn45)c3)cc2C(F)(F)F)CC1`, the growth is 26.8%.

As to `O=C(CCCCCCN1CC(=O)N2[C@@H](c3cccs3)c3[nH]c4ccccc4c3C[C@H]2C1=O)NO`, the growth is 82.7%.

As for `C=C(C)[C@@H]1CC[C@]2(C(=O)N3CCN(C)CC3)CC[C@]3(C)[C@H](CC[C@@H]4[C@@]5(C)CC[C@H](OP(=O)(OCC)OCC)C(C)(C)[C@@H]5CC[C@]43C)[C@@H]12`, the growth is 60.8%.

`CC(=O)N(O)CCCCCNC(=O)CCC(=O)N(O)CCCCCNC(=O)CCC(=O)N(O)CCCCCN(CCCCCCCCCC[P+](c1ccccc1)(c1ccccc1)c1ccccc1)CCCCCCCCCC[P+](c1ccccc1)(c1ccccc1)c1ccccc1`: the growth is 52.3%.

Turning to `Cc1[nH]c(C(=O)Nc2ccccc2OCc2cccc(C(=O)NCCN)c2)cc1Cl`, the growth was 92.2%.

For `CCOC(=O)Nc1ccc2c(ccn2C(=O)c2cccc(F)c2)c1`, the growth is 49.9%.

Turning to `O=C(Nc1ccc(N=Cc2c(O)[nH]c3ccccc23)cc1)Nc1ccc(S(=O)(=O)Nc2ncccn2)cc1`, the growth is 81.7%.

With `Fc1cccc(Cl)c1/C=N/Nc1nc(N/N=C/c2c(F)cccc2Cl)nc(N2CCCCC2)n1`, the growth was 9.02% (active).

With `CCc1nnc(NC(=O)c2cc(-c3ccc(Cl)cc3Cl)oc2C)s1`, the growth was 85.1%.

For the compound `C/C(=N\NC(=O)Nc1ccccc1)c1nnn(-c2ccc([N+](=O)[O-])cc2)c1C`, the growth was 72.4%.

Regarding `C#C[C@]1(O)CC[C@H]2[C@@H]3CC=C4c5sc(Nc6cc(Cl)ccc6OC)nc5CC[C@]4(C)[C@H]3CC[C@@]21C`, the growth was 16.1%.

Take `O=C(O)CC1CCN(c2ccc3nnc(Cl)n3n2)CC1`: the growth is 81.5%.

Turning to `Cc1cc2nc(C(Cl)Cl)nc(-c3ccc(S(=O)(=O)N(C)C)cc3)n2n1`, the growth is 65.7%.
